Calls of active or inactive are those of the source.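 Rule for the calls: active = compound that significantly cut labelled fatty acid release from lipid-loaded liver cells compared with solvent alone; inactive = the rest.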
Test: Secondary Assay for lipid storage modulators. NEFA Incorporation/Release.
Settings: AML12 cells, [3H]oleic acid NEFA release, at 5 µM, stronger effect = lower value
Text: Data Source: University of Maryland BioAssay Type: Secondary Description: NIH Molecular Libraries Probe Production Centers Network [MLPCN] NIH Chemical Genomics Center [NCGC] Assay Submitter (PI): Carole Sztalryd; GRECC/Geriatrics, Veterans Affairs Medical Center, Department of Medicine, School of Medicine, University of Maryland, Baltimore, Maryland, USA. Beller, Mathias; Max-Planck-Institut fur Biophysikalische Chemie, Germany. NCGC Assay Overview: Storing lipids as a reservoir for energy or the anabolism of elementary metabolites is a common feature of probably all cells and is conserved from bacteria to humans. The universal cellular lipid storage organelle is the so-called lipid storage droplet (LD). Although ubiquitous, LDs share a simple structure composed of a hydrophobic core that harbors the storage lipids, which is shielded by a droplet-specific phospholipid monolayer to which proteins are attached. The current model of LD biogenesis involves an incorporation of the lipid core into the membrane leaflets of the endoplasmic reticulum (ER) followed by a subsequent budding-like maturation of a LD, which ultimately pinches off. Once released, LD volume can increase by localized lipogenesis or fusion of existing droplet. Storage lipids are re-mobilized enzymatically by lipase activity. Lipase regulation in the adipocyte is heavily studied and involves multiple components including catecholamine signaling, the LD-associated proteins Perilipin and comparative gene identification (CGI-58) and at least two lipases named hormone sensitive lipase (HSL) and adipocyte triglyceride lipase (ATGL). LD regulation outside of the adipocyte is poorly understood and only few components are known. However, there is an urgent need to learn more about ectopic fat depots as mislocalized storage of lipids, for example in the liver or muscle, is an eminent health problem associated with insulin resistance or the metabolic syndrome. We developed a laser-scanning cytometer assay to enable 1,536-well screening and combined the results of the small molecules screen with an RNAi database based on lipid storage. […]
Assay Protocol Summary: Measurements of NEFA released from lipid droplets or incorporated into the TG fraction were performed as previously described. […] Lipolysis was determined by measuring radioactivity released into the media in 1 h. […] Lipids were extracted by the Bligh-Dyer method, and 10% of the total lipid was analyzed by thin layer chromatography. AML12 cells treated with or without specific siRNAs were additionally incubated with either vehicle (DMSO), 5 uM of Exo1 (12.5 mg/ml DMSO), or BFA (10 mg/ml DMSO) during the time of radioactivity release into the media (2 h). NEFA incorporation into the TG fraction and NEFA release are calculated as […]/mg protein. […]

COC(=O)c1ccccc1NC(=O)c1ccc(F)cc1
NEFA release change: -0.35 nmol/mg (active) | NEFA release change (gammaCOP siRNA treatment): -0.3 nmol/mg | NEFA release change (measured here: ATGL siRNA treatment): -0.63 nmol/mg | NEFA release change (measured here: control siRNA treatment): -0.47 nmol/mg

Source: PubChem BioAssay AID1547 (National Center for Advancing Translational Sciences (NCATS), 2009)
